Most compounds without a hit are left out; they make up all but 6% or so of the library.
D1 PAM – enhances dopamine response at the human D1 receptor; HEK293 TREx D1 cells, calcium flux, dopamine EC20 potentiation; P21728; potentiation, % at 10 µM; 360,000 compounds, 0.036% hits; in the data active = potentiation above about 30%; also: 0% is about no effect
Target sequence (P21728 whole entry, looked up): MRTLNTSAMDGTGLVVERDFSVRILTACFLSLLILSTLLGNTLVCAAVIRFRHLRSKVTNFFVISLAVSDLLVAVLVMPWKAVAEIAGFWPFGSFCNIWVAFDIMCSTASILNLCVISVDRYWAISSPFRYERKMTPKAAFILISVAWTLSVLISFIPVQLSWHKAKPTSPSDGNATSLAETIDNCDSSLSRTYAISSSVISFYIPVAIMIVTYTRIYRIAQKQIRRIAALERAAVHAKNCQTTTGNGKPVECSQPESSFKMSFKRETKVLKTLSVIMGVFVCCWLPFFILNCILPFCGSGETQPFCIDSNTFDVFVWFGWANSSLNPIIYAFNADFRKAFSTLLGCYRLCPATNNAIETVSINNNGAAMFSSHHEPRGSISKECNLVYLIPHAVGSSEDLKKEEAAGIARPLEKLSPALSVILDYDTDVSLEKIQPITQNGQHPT
D1 ag – activates the human D1 dopamine receptor; HEK293 T-REx D1 cells, calcium flux, agonist mode; 360,000 compounds, 1% hits; P21728; activation, % at 2 µM; in the data active = activation above about 30%; also: 0% is about no effect
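Tetracycline-induced HEK293 TREx D1 cells, force-coupled to calcium signalling, were dye-loaded with a no-wash calcium kit. Compound was pin-added after a 10 s baseline. Fluorescence was read kinetically at 1 cycle/s for 180 s, with calcium rises flagged as agonism.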
D1 antagonist – human D1 dopamine receptor antagonism; P21728; HEK293 TREx D1 cells, calcium flux, dopamine EC80; active compounds read low; activity change, negative = inhibition, % at 10 µM; 360,000 compounds, 3.2% hits; AID 504652; in the data active = activity change below about -30%; also: % is scaled to controls: 0 for no effect and ±100 for the full control effect
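Kinetic fluorescence of a calcium dye serves as the read-out. D1-expressing Hek293 Trex cells, induced overnight at 30 C, are exposed to compound for 180 s before an EC80 dopamine addition, then read 180 s further.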
D3 ag – D3 dopamine receptor (human) agonism. max activation, %. D3R DiscoveRx beta-arrestin cells, luminescence, 90 min. 410,000 compounds, 0.58% hits; in the data active = max activation above about 30%; also: 0% is about no effect
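Agonist mode: compounds and dopamine controls were applied to plated cells for 90 min at 37 degrees C after an overnight attachment at 1500 cells/well. Luminescent read-out followed 30 - 60 minutes at room temperature with DiscoveRx detection reagent.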
D3 antag – antagonists of human D3 dopamine receptor; P35462; D3R cells, DiscoveRx beta-arrestin luminescence, antagonist mode; active compounds read low; max response, negative = inhibition, %; 360,000 compounds, 2.5% hits; AID 652054; in the data active = max response below about -50%; inconclusive = no clear call, values can overlap the other calls; also: % is scaled to controls: 0 for no effect and ±100 for the full control effect
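Cells plated overnight at 1500 cells/well, then exposed to library compounds with dopamine controls for 90 minutes at 37 degrees C. DiscoveRx reagent added for 30–60 minutes at room temperature; luminescence read, quantitative HTS format.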
Starred values were filed as active, the others as inactive; ? = inconclusive; nt = no result shown.

SMILES | D1 PAM | D1 ag | D1 antagonist | D3 ag | D3 antag
O=C(NCc1ccccc1)C1c2ccccc2OCC(=O)N1CCc1ccccc1 (stereo not drawn) | nt | nt | nt | 1 | 6
COc1ccc(C(CNC(=O)COc2ccc(F)cc2Cl)N2CCCCC2)cc1 (stereo not drawn) | -8 | 1 | -6 | -14 | -26
Cc1ccc(N=Nc2ccc(O)c3ncccc23)cc1C | -5 | 36* | -16 | -9 | -69*
CC(=O)Nc1ccc(NC(=O)C(NC(=O)C2CCC(C)CC2)C(C)C)cc1 (stereo not drawn) | 1 | 2 | 0 | -20 | nt
CCOc1ccc(Nc2ncnc3c2nc2n3CCCCC2)cc1 | 4 | 5 | 5 | 3 | nt
O=c1ccn2c(n1)SC(c1ccccc1)C2 (stereo not drawn) | nt | nt | nt | 1 | 19
C[N+](C)(CCCCCC[N+](C)(C)C1c2ccccc2-c2ccccc21)C1c2ccccc2-c2ccccc21 | nt | nt | nt | -24 | nt
CCOc1ccc(S(=O)(=O)N(CC(=O)NCCSCc2ccccc2)c2ccccc2)cc1 | 2 | 1 | -1 | -12 | nt
CC(C)[C@@H]1CC[C@@H](C)C[C@H]1O | nt | nt | nt | 10 | nt
COc1ccc(OCCN2CCC(C(=O)NC(c3ccc(F)cc3)c3ncccc3C)CC2)cc1 (stereo not drawn) | nt | nt | nt | -14 | -85*
O=C(C[n+]1ccccc1)Nc1cc(C(F)(F)F)ccc1Cl | -3 | 4 | -1 | -24 | -58*
Cc1ccc(-c2nnc(Nc3ccc(O)cc3)c3ccccc23)cc1S(=O)(=O)N1CCCCC1 | 0 | -2 | -17 | -5 | nt
COc1ccc(Br)cc1CNC(=O)C1CCCCN1S(=O)(=O)c1ccc(F)cc1 (stereo not drawn) | 4 | 3 | -5 | 5 | nt
CC1CN(CCCOc2ccccc2[N+](=O)[O-])CC(C)O1 (stereo not drawn) | -1 | -1 | -11 | -50 | -59*
CCOC(=O)/C=C/C(=O)Nc1nccs1 | -5 | 3 | 0 | -8 | -20
O=C(O)C1CCCCC1C(=O)NCc1ccccn1 (stereo not drawn) | -11 | 2 | 17 | 1 | -5
CC(=O)COc1ccc2c(-c3cccc([N+](=O)[O-])c3)cc(=O)oc2c1 | -1 | 0 | 2 | 0 | -4
Cc1ccc2c(c1)C(C)CC(C)(C)N2C(=O)CN1CCN(C)CC1 (stereo not drawn) | -3 | 5 | 16 | -23 | -93*
Cc1ccc(C)c(Cn2c3ccccc3c3cnn(CC(=O)NCCCN4CCOCC4)c(=O)c32)c1 | -4 | 3 | -30* | -9 | -2
CCN1CCN(CCCOc2ccc(Cl)cc2Br)CC1 | -8 | 59* | -22 | -11 | ?
O=C(NCc1ccco1)c1ccc2c(c1)C(=O)c1ccccc1-2 | -4 | 2 | -31* | -14 | -8
COc1cc2[nH]c(=O)c(C(=O)NCc3ccc(C)cc3)c(O)c2cc1OC | nt | nt | nt | 0 | -22
COCCCNC1=C(Cl)C(=O)c2ccccc2C1=O | 0 | 1 | -3 | -1 | -9
Cc1ccc(S(=O)(=O)c2ccc([N+](=O)[O-])cn2)cc1 | -9 | -1 | -6 | -31 | -75*
COc1ccc(CN(C)C(=O)c2cccc(Oc3ccccc3)c2)c(OC)c1OC | -9 | 10 | -24 | 7 | 0
SMILES | D1 PAM | D1 ag | D1 antagonist | D3 ag | D3 antag
Cc1ccc(OCC(O)CN2CCN(c3ccccc3)CC2)cc1 (stereo not drawn) | -8 | 4 | 3 | 10 | -75*
c1ccc(-c2[nH]ncc2CN2CCc3ccccc3C2)cc1 | -9 | 3 | -24 | -26 | ?
CCOC(=O)C1CCN(C(=O)Cn2nc(CC)n3c(cc4occc43)c2=O)CC1 | 2 | 5 | -33* | 6 | nt
CCC12CN3CC(CC)(CN(C1)C3c1ccc(OCc3ccccc3)cc1)C2=O (stereo not drawn) | -2 | 0 | 3 | 3 | nt
COC(=O)c1ccccc1NC(=O)CN1CCC(C(=O)c2ccc3c(c2)OCCO3)CC1 | 2 | 7 | -32* | 40* | 43
Cc1[nH]n(-c2ccc([N+](=O)[O-])cc2)c(=O)c1C=NCCN1CCN(C(=O)c2ccc(Br)cc2)CC1 | 7 | 1 | -16 | -7 | -65*
N#C/C(=C/c1ccc(O)c(O)c1)C(=O)NCc1ccc(Cl)cc1 | nt | 79* | -33* | -10 | -50*
COc1cc(CNCCc2ccc(F)cc2)ccc1OCc1ccc(Cl)nc1 | -21 | 92* | -40* | -12 | 0
CC1(c2ccc([N+](=O)[O-])cc2)NC(=O)N(CC(=O)Nc2ccc(N3CCCCC3)cc2)C1=O (stereo not drawn) | 5 | 18 | 33 | -11 | -51*
Cc1ccccc1NC(=O)Cc1nc(-c2c[nH]c(C(=O)N3CCCC3)c2)cs1 | -1 | 0 | -6 | 8 | 18
CC(NC(=O)c1ccc(Cl)cc1Cl)C(c1ccccc1)N1CCOCC1 (stereo not drawn) | 0 | 1 | -3 | -6 | 2
O=C(CSc1nc2ccccc2o1)Nc1ccc(N2CCOCC2)cc1 | -2 | 5 | -44* | 3 | 4
CC(=O)NC(C)(c1ccccc1)c1nc(-c2cncnc2)cs1 (stereo not drawn) | nt | nt | nt | -14 | -60*
Cc1cccc(OCCCOc2cccc3cccnc23)c1C | -9 | 2 | -2 | 5 | -54*
Nc1nc(N)nc(-c2cc(O)ccc2O)n1 | 2 | 1 | nt | 18 | 7
Oc1ccccc1CNc1cccc2cccnc12 | -4 | 3 | -5 | -3 | -2
Cc1cn([C@H]2C[C@H](O)[C@@H](/C=C/C(=O)NCCN3CCCCC3)O2)c(=O)[nH]c1=O | nt | nt | nt | 8 | 14
Cc1ccc(N=Cc2sc(O)c3ccccc23)cc1 | 16 | 302* | -39* | 2 | 2
Cc1ccc(S(=O)(=O)CCC(=O)c2cccc([N+](=O)[O-])c2)cc1 | -12 | 4 | -32* | -12 | ?
CCc1nnc(NS(=O)(=O)c2ccc(NC(=S)NC(=O)/C=C/c3ccccc3)cc2)s1 | 2 | 2 | 6 | -8 | -68*
CC(C)OCCCNC(=O)c1cn(C)c2ccc(S(=O)(=O)N3CCCCCC3)cc2c1=O | 0 | 4 | -34* | 12 | nt
COc1ccc(/C(N)=N/OC(=O)C2CCC(=O)N2S(=O)(=O)c2ccc(C)cc2)cc1 (stereo not drawn) | -8 | 5 | -32* | 2 | -1
COc1ccc(-n2c(C)cc(C(=O)COC(=O)c3ccc(O)cc3O)c2C)cc1 | 4 | 3 | -19 | 44* | 55
C[C@H]1CN[C@H](CCO)/C1=C\c1ccccc1 | nt | nt | nt | -27 | -27
Cc1cccc(OCC(=O)NCC(c2cccs2)N2CCOCC2)c1 (stereo not drawn) | -4 | 0 | -1 | 2 | 3
C=CCc1ccc(OCCCCN2CC(C)OC(C)C2)c(OC)c1 (stereo not drawn) | 1 | 1 | -22 | -6 | -69*
CCOc1ccccc1Nc1nc(-c2cccc(Cl)c2)c2c(n1)-c1ccccc1OC2 | 0 | -1 | 0 | -9 | nt
CC(=O)Nc1c(C)nn(-c2ccccc2)c1N1CCC(C(=O)NCc2cccc(F)c2)CC1 | 0 | 3 | -5 | 2 | nt

Source: PubChem
